According to PubChem BioAssay AID618 (Sanford-Burnham Center for Chemical Genomics, 2007):
Screen size: about 87,000 compounds; about 540 (0.62%) were called active. The rule behind the calls is not given here. What follows is part of a selection rich in actives, with near analogues and random picks from the rest. Results with a measured potency or affinity are listed apart.

assay: MT1-MMP gene expression reporter suppression – cell-based, luciferase reporter, luminescence (AID 618); settings: MT1-MMP promoter luciferase reporter cells;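 note: actives suppress MT1-MMP promoter-driven transcription so potencies describe inhibitors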

| SMILES | outcome |
| --- | --- |
| O=C(O)c1cccc(NC(=O)c2cccc(S(=O)(=O)N3CCCCC3)c2)c1 | inactive |
| Clc1cccc(-c2nc(-c3ccccn3)no2)c1 | active |
| CC(C)(C)n1nnnc1CN(Cc1ccco1)Cc1cc2cc3c(cc2[nH]c1=O)OCO3 | inactive |
| COc1ccc(OC)c(Nc2nc(N)nc(-c3cc4ccccc4o3)n2)c1 | inactive |
| CCOC(=O)C1=C(C)N(Cc2ccccc2)C(=O)NC1c1ccc(OC)cc1 (configuration not stated) | inactive |
| CC1(C)CC(=O)N(c2ccccc2)C1(C)O (configuration not stated) | inactive |
| O=C(NC1=NCCS1)C1COc2ccccc2O1 (configuration not stated) | active |
| COC(=O)c1[nH]c2cc(C)ccc2c1NC(=O)CN1CCCc2ccccc21 | inactive |
| O=C(NCC(c1cccnc1)N1CCOCC1)c1ccc2c(c1)OCO2 (configuration not stated) | inactive |
| c1cc(-c2nc3ccccc3o2)nc(-c2nc3ccccc3o2)c1 | inactive |
| Cc1c(C(=O)OCC2CCCO2)[nH]c2c1C(=O)CC(c1ccc(N(C)C)cc1)C2 (configuration not stated) | inactive |
| CCOCCCNC(=O)c1ccc2c(c1)OCO2 | inactive |
| Cc1ccc(-c2cn3nc(C)c(C)nc3n2)cc1 | active |
| CCCCOc1ccccc1C1NC(=O)NC(C)=C1C(=O)OCCOCC (configuration not stated) | inactive |
| Cc1ccc(Cn2c(NCCc3ccccc3)nc3c2c(=O)n(C)c(=O)n3C)cc1 | inactive |
| CCCNc1ncnc2c1cnn2-c1ccc(OC)cc1 | inactive |
| O=C(Nc1ccc(N2CCCCC2)cc1)c1ccc(F)cc1 | inactive |
| Cc1ccc(C(=O)n2cnnc2N)cc1 | inactive |
| CN(C)S(=O)(=O)N1CCN(C(=O)N2CCOCC2)CC1 | inactive |
| CC(=O)Nc1cc(-c2ccc(Cl)cc2)nn1-c1ccccc1 | inactive |
| CC(=O)NC1CC2CCCC(C1)N2C(=O)Nc1ccccc1 (configuration not stated) | inactive |
| CCSc1nnc(NC(=O)CSc2nccn2-c2cccc(C)c2C)s1 | inactive |
| O=C(O)c1cnn(-c2ccccc2)c1-n1cccc1 | inactive |
| O=C(CCC1CCCC1)Nc1ccc(OCC(=O)N2CCOCC2)cc1 | inactive |
| O=c1c2c(nc3cc(-c4ccccc4)[nH]n13)CCC2 | inactive |

| SMILES | outcome |
| --- | --- |
| O=C(/C=N/O)Nc1ccccc1C(=O)O | inactive |
| O=C(Cn1cc2c(n1)CCCCC2)NC1CCCCCC1 | inactive |
| O=C(OCc1ccccn1)c1ccc(COc2ccccc2Cl)o1 | inactive |
| CCOC(=O)C1CCCn2c1nc1sc3c(c1c2=O)CCCC3 (configuration not stated) | inactive |
| CCc1nnc(NC(=O)CSc2nc3c(cc2C#N)CCC3)s1 | inactive |
| CCN(CC)c1ccc(NC(=O)CCCCCN2C(=O)c3ccccc3C2=O)cc1 | inactive |
| CC(=O)c1cnc2cc(-c3ccc(Cl)cc3)nn2c1C | inactive |
| Cc1cc2c(c(=O)n1C1CC1)C(c1cccc(Cl)c1)C(C#N)=C(N)O2 (configuration not stated) | inactive |
| O=C(O)CCCc1nc(-c2ccccc2)no1 | inactive |
| O=c1c2ccccc2nc2c3ccccc3c3nncn3n12 | inactive |
| CCC(CC)C(=O)NCCc1cc2c(C)ccc(C)c2[nH]c1=O | inactive |
| O=C(CN1CC(c2ccccc2)CC1=O)OCc1ccccc1F (configuration not stated) | inactive |
| CC(=O)Nc1ccc(C(=O)CSc2nnnn2C(C)C)cc1 | inactive |
| O=C(CCCSc1nnc(-c2cccs2)n1CC1CCCO1)c1ccccc1 (configuration not stated) | inactive |
| COc1ccc2nc(NC(=O)c3ccoc3C)sc2c1 | inactive |
| Cc1nc(NC(=O)c2cc3c(s2)CCCCC3)sc1C(=O)N(C)C | inactive |
| COc1ccc(-c2cc(C(F)(F)F)nc(S(C)(=O)=O)n2)cc1 | inactive |
| CC1C(=O)CCN(C(C)(C)C)C1C (configuration not stated) | inactive |
| C=CCn1c(SCc2c(C)noc2C)nc2cc(C(=O)O)ccc2c1=O | inactive |
| Cc1ccc(-n2ncc3c(NCCCOC(C)C)ncnc32)c(C)c1 | inactive |
| CN(C)C(=O)CSc1nnc2sc3ccccc3n12 | inactive |
| c1ccc(Nc2ccccc2Nc2ccccn2)nc1 | inactive |
| CC(Oc1ccc(Cl)cc1Cl)C(=O)NCc1ccncc1 (configuration not stated) | inactive |
| O=C(N/N=C/c1ccc([N+](=O)[O-])s1)c1cccc(Br)c1 | inactive |
| O=c1c2ccccc2ncn1Cc1nc2ccccc2s1 | inactive |

| SMILES | outcome |
| --- | --- |
| COc1ccccc1NC(=O)CSc1nnc(-c2ccc(C)cc2)o1 | inactive |
| CC(=O)Nc1ccc(-c2nnn(CC(=O)c3ccccc3)n2)cc1Cl | inactive |
| COc1cccc(NC(=O)C2C3C=CC4(O3)C2C(=O)N(C2CC2)C4C(=O)NC2CCCCC2C)c1 (configuration not stated) | inactive |
| Oc1c(C(Nc2nc3ccccc3s2)c2ccco2)ccc2cccnc12 (configuration not stated) | inactive |
| COCC(C)Nc1ncnc2c1cnn2-c1ccc(Cl)cc1 (configuration not stated) | inactive |
| O=C(COc1ccccc1Cl)Nc1ccc(Cl)cn1 | inactive |
| O=C(O)c1ccccc1NC(=O)C1CCCO1 (configuration not stated) | inactive |
| Cc1cc(Cl)cc(C)c1OCCCCN1CCOCC1 | inactive |
| O=C(CCN1C(=O)c2ccccc2C1=O)Nc1ccccn1 | inactive |
| COC(=O)c1sc(NC(=O)c2ccoc2C)nc1C | inactive |
| COc1ccc(C(=O)Nc2cccc(C)c2)cc1 | inactive |
| Cc1ccc(OCc2nc(-c3ccccn3)no2)cc1 | inactive |
| CCn1cc(C(=O)NCc2ccco2)c(=O)c2cc(S(=O)(=O)N3CC(C)CC(C)C3)ccc21 (configuration not stated) | inactive |
| Clc1cc(NCc2cccs2)ccc1N1CCOCC1 | inactive |
| COc1ccc(N2CCN(C(=O)c3ccc(CS(=O)(=O)c4ccc(OC)cc4)o3)CC2)cc1 | inactive |
| CCOC(=O)COc1nc(Nc2ccccc2C)nc(N(C)C)n1 | inactive |
| Cc1cc(C(C)(C)C)oc1C(=O)Nc1ccc(CC(=O)O)cc1 | inactive |
| CCC(C)(C)n1nnnc1C(c1cc2ccc(OC)cc2[nH]c1=O)N1CCc2ccccc21 (configuration not stated) | inactive |
| O=C(NC1CC1)c1ccc(-c2nc3ccccc3s2)s1 | active |
| CC(C)CNC(=O)c1ccccc1NC(=O)c1ccccc1N(C)S(C)(=O)=O | inactive |
| Cc1nc(-c2cccc(N)c2)cs1 | inactive |
| CC(=O)NC(c1ccco1)c1ccc2cccnc2c1O (configuration not stated) | inactive |
| Cn1c(SCc2cnc(-c3ccccc3)s2)nnc1C1COc2ccccc2O1 (configuration not stated) | inactive |
| Cc1ccc(NC(=O)CN2CC(C)SC2=NC2CCCCC2)cc1 (configuration not stated) | active |
| CCC(C)NC(=O)c1cc2cc3ccc(OC)cc3nc2s1 (configuration not stated) | inactive |

| SMILES | outcome |
| --- | --- |
| COc1ccc(C)cc1S(=O)(=O)N(C)CC(=O)Nc1ccccc1 | inactive |
| C=CCc1c(C)c(C#N)c2nc3ccccc3n2c1N1CCN(C)CC1 | inactive |
| CCCCc1ccc(-c2ccc(Br)cc2)nc1 | inactive |
| O=C(c1ccc(CS(=O)(=O)c2ccccc2)o1)N1CCOCC1 | inactive |
| O=C(c1ccco1)N1c2ccccc2Sc2ccccc21 | inactive |
| Cc1cc(Nc2ccccc2N2CCOCC2)n2ncnc2n1 | inactive |
| CCCCCCSC1=C(C#N)C(c2ccc(C)o2)CC(=O)N1 (configuration not stated) | inactive |
| COc1ccc2nc(NC(=O)C3COc4ccccc4O3)sc2c1 (configuration not stated) | inactive |
| COCCCNC(=O)c1cccc(C(=O)NCCCOC)c1 | inactive |
| Cc1nn2c(CN(C(=O)c3ccco3)c3ccccc3)nnc2c2ccccc12 | inactive |
| COc1ccc(CCNC(=O)Cn2cnc3c(nnn3Cc3ccccc3F)c2=O)cc1OC | inactive |
| Cc1ccc(C)c(C(=O)CSc2nnnn2C(C)C)c1 | inactive |
| CN(C)c1ccc(C(=O)c2ccccc2)cc1 | inactive |
| O=C(Nc1ccccc1)N1CCc2ccccc21 | inactive |
| COc1ccccc1-c1cc(C(F)(F)F)nc(S(=O)(=O)CCCC(=O)O)n1 | inactive |
| COc1ccc(Cn2c3nc4ccccc4nc3c3c(=O)n(Cc4ccco4)c(C)nc32)cc1 | inactive |
| CCOC(=O)C(N)CSC1CC(=O)N(c2ccc(C(=O)OC)cc2)C1=O (configuration not stated) | inactive |
| O=C(O)CCc1nn2cc(-c3ccccc3)nc2[nH]c1=O | inactive |
| Cc1ccc(C(=O)c2c(C)oc3c2C(=O)C(=O)c2ccccc2-3)cc1 | inactive |
| Cc1ccc(S(=O)(=O)N(C)Cc2ccc(-c3nnc4n3CCC4)cc2)cc1 | inactive |
| CCn1c(=O)n(CC(=O)NC2CCCC(C)C2C)c(=O)c2ccccc21 (configuration not stated) | inactive |
| CCN1C(c2ccc(F)cc2)=CS/C1=C(\C#N)c1nnc2n1-c1ccccc1SC2 | inactive |
| Cc1cnc(NC(=O)COc2cccc3c2OC(C)(C)C3)s1 | inactive |
| c1ccc(-n2ncc3c(N4CCN(c5ccccn5)CC4)nc(N4CCCCC4)nc32)cc1 | inactive |
| CC1=CC(C)(C)N(S(=O)(=O)c2ccc(C)cc2)c2ccccc21 | active |

| SMILES | outcome |
| --- | --- |
| COCCNC(=O)CNS(=O)(=O)c1ccc2nc(C)sc2c1 | inactive |
| Nc1ccc(-c2nc3ccccc3[nH]2)cc1 | inactive |
| CCOC(=O)c1cc(C(=O)OCC)cc(-n2cc(O)c(C(=O)OCC)n2)c1 | inactive |
| COc1ccc2c(c1)Sc1ccccc1N2CCN(C)C | active |
| COC(=O)c1ccccc1NC(=O)Cn1c(=O)oc2ccc(Cl)cc21 | inactive |
| CCOc1ccccc1C1CC(=O)NC2=C1C(=O)CCC2 (configuration not stated) | inactive |
| C/C(=N\NC(=O)C1COc2ccccc2O1)c1cccs1 (configuration not stated) | inactive |
| CCOC(=O)N1CCN(CCC(=O)Nc2ccccc2OC)CC1 | inactive |
| O=C(NCc1ccco1)C(c1ccccc1)N(C(=O)Cc1cccs1)c1ccccc1 (configuration not stated) | inactive |
| COC(=O)c1ccc(C(NC(=O)OCc2ccccc2)/C(F)=C/[C@@H](C)C(=O)NCc2ccc(OC)c(OC)c2)cc1 (some centres not stated) | inactive |
| Cc1ccc(-c2nnn(CCC(=O)NC(C)(C)C)n2)cc1 | inactive |
| c1ccc(NC2=Nc3ccccc3CC2)cc1 | inactive |
| Cc1ccc2nc3sc(C(=O)N4CCOCC4)c(N)c3cc2c1 | active |
| Cc1nc(NC2=NCN(CCN3CCOCC3)CN2)nc2c(C)cccc12 | inactive |
| COc1ccc(S(=O)(=O)Cc2ccc(C(=O)N3CCN(c4cccc(C)c4)C(C)C3)o2)cc1 (configuration not stated) | active |
| COc1ccc(-c2nnn(CCC(=O)O)n2)cc1 | inactive |
| COc1ccc(CCn2c(C)cc3c(c2=O)C(c2ccc4c(c2)OCO4)C(C#N)=C(N)O3)cc1OC (configuration not stated) | inactive |
| S=C(Nc1ccccn1)c1ccccn1 | inactive |
| O=C(Cn1cnc2ccccc2c1=O)OCC(=O)c1ccc2c(c1)OCCO2 | inactive |
| CSc1ccccc1NC(=O)c1ccccc1N(C)S(C)(=O)=O | inactive |
| CC1=CC(C)(C)N(S(=O)(=O)c2ccc(C)cc2)c2cc(C)ccc21 | active |
| COc1ccc(C)cc1NC(=O)CSc1nnc(CC(=O)Nc2ccccc2C)n1C | inactive |
